In PubChem BioAssay AID1259349 (Broad Institute, 2017):
Hit rate of the full screen: of about 17,000 compounds, about 1,100 (6.5%) were called active. This excerpt belongs to a sample that is enriched for actives. Values without a mark were called inactive.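 How the source made its calls: active means z-score of -3 or lower, meaning strong loss of probe binding signal; inactive means the rest.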

These molecules were tested against Insulin-degrading enzyme (Homo sapiens) (UniProt P14735) (assay: displacers of FL-6b probe from IDE – biochemical, fluorescence anisotropy, probe displacement, primary screen (AID 1259349;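 further: His-tagged human IDE residues 42-1019 made in E. coli with 30 nM FL-6b probe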)). Settings: purified IDE, FL-6b probe fluorescence polarization; at 20 µM; hits give low values.
Chain of Insulin-degrading enzyme (Homo sapiens) (P14735 42-1019 limits assumed): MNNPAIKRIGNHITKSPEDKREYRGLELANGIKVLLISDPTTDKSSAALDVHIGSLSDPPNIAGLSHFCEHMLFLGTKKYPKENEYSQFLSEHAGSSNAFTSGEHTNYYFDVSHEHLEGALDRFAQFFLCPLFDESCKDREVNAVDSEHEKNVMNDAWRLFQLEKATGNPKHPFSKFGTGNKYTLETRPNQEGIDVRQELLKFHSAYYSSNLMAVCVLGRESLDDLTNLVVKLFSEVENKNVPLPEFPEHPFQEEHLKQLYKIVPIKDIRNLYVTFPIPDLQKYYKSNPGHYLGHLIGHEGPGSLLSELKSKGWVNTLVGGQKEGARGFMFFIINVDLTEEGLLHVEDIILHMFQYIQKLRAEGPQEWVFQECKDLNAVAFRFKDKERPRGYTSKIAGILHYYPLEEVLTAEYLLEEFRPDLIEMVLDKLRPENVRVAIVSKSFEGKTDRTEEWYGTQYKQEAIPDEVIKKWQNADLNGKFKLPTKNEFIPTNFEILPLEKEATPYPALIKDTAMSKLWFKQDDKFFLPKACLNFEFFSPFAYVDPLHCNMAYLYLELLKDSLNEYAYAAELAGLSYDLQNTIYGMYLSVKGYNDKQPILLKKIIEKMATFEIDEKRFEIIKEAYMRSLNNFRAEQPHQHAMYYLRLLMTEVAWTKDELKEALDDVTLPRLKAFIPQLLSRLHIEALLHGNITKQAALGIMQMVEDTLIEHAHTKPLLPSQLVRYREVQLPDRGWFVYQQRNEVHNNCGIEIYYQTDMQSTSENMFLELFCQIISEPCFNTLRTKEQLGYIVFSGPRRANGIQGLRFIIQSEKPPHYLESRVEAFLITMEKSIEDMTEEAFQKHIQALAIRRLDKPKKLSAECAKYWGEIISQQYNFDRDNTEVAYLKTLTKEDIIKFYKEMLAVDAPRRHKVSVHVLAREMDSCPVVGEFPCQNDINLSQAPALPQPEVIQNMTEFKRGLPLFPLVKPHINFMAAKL
With O=C(Cc1ccccn1)N1CCCCN2[C@@H](CO)[C@@H](c3ccc(C#Cc4ccccc4)cc3)[C@@H]2C1 the z-score was -6.91 (active). O=C(Cc1ccccn1)N1CCCCN2[C@H](C1)[C@H](c1ccc(-c3ccccc3F)cc1)[C@@H]2CO was tested, and the z-score was -1.94. In the case of O=C(Cc1ccccc1)N1CCCCN2[C@H](CO)[C@H](c3ccc(C#Cc4ccccc4)cc3)[C@H]2C1, the z-score is reported as -1.93. In the case of O=C(Cc1ccncc1)N1CCCCN2[C@@H](CO)[C@H](c3ccc(C#CC4(O)CCCC4)cc3)[C@@H]2C1, the z-score is reported as 1.31. Work on COC(=O)[C@@H]1[C@@H](CO)[C@@H]2Cn3c(ccc(-c4cccc(C(=O)N(C)C)c4)c3=O)[C@H]1N2C(=O)NC(C)C yielded a z-score of -0.64.
